Data taken from the supplement of paper PMC8975748.
Where a name gives a salt, the structure may show the parent alone.

Test system: Saccharomyces cerevisiae BY4741 SeMeCo community
Experiment: z-score of subpopulation abundance vs DMSO median, subpopulation auxotrophic for HLUM; higher = larger share of this subpopulation than in DMSO controls
Settings: 10 µM; 24 h; SM minimal medium; subpopulation (auxotrophy): HLUM
Description: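 Fluorescent four-plasmid SeMeCo (self-establishing metabolically cooperating S. cerevisiae BY4741 community; plasmids pH-mRuby2, pL-mWasabi, pU-eCFP, pM-TagRFP657) was grown 24 h in minimal SM medium with each Selleck FDA-approved drug at 10 µM in 384-well plates. Cells were fixed and imaged by high-content confocal microscopy. For each auxotrophic subpopulation (and the prototroph), a z-score gives the deviation from the DMSO vehicle-control population median.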

| SMILES | z-score of subpopulation abundance |
| --- | --- |
| C=CCc1ccc(O)c(-c2ccc(O)c(CC=C)c2)c1 [Honokiol] | -0.84 |
| COc1c(N2CCNC(C)C2)c(F)cc2c(=O)c(C(=O)O)cn(C3CC3)c12 (stereo not given) [Gatifloxacin] | -0.38 |
| Nc1c(CC(=O)O)cccc1C(=O)c1ccccc1 [Amfenac Sodium Monohydrate] | 0.57 |
| CO/N=C(\C(=O)N[C@@H]1C(=O)N2C(C(=O)O)=C(CSc3nc(=O)c(O)nn3C)CS[C@H]12)c1csc(N)n1 [Ceftriaxone Sodium Trihydrate] | 0.83 |
| CN(C)CCC[C@@]1(c2ccc(F)cc2)OCc2cc(C#N)ccc21 [Escitalopram Oxalate] | 0.18 |
| CN(C)[C@@H](CCOc1cccc2ccccc12)c1ccccc1 [Dapoxetine HCl] | -0.01 |
| CCC[C@@H]1C[C@@H](C(=O)N[C@@H]([C@H]2O[C@H](SC)[C@H](O)[C@@H](O)[C@H]2O)[C@@H](C)O)N(C)C1 [Lincomycin HCl] | -0.36 |
| COc1ccc(Cl)cc1C(=O)NCCc1ccc(S(=O)(=O)NC(=O)NC2CCCCC2)cc1 [Glyburide (Glibenclamide)] | 0.01 |
| COc1cc([C@@H]2c3cc4c(cc3[C@@H](O[C@@H]3O[C@@H]5CO[C@@H](C)O[C@H]5[C@H](O)[C@H]3O)[C@H]3COC(=O)[C@H]23)OCO4)cc(OC)c1O [Etoposide] | 1.05 |
| CN1[C@@H]2CC[C@H]1C[C@@H](OC(c1ccccc1)c1ccccc1)C2 [Benztropine mesylate] | -0.38 |
| CS(=O)(=O)Nc1ccc([N+](=O)[O-])cc1Oc1ccccc1 [Nimesulide] | 0.87 |
| C[C@]12CC[C@@H]3c4ccc(OC(=O)c5ccccc5)cc4CC[C@H]3[C@@H]1CC[C@@H]2O [Estradiol Benzoate] | -0.15 |
| NS(=O)(=O)Cc1noc2ccccc12 [Zonisamide] | 1.75 |
| NCCNc1ccc(NCCN)c2c1C(=O)c1ccncc1C2=O [Pixantrone Maleate] | -1.46 |
| COc1cc(N)c(Cl)cc1C(=O)NC1CCN(CCCOc2ccc(F)cc2)CC1OC (stereo not given) [Cisapride] | -0.17 |
| CC[C@H](c1ccc(O)cc1)[C@@H](CC)c1ccc(O)cc1 [Hexestrol] | -1.21 |
| CNS(=O)(=O)CCc1ccc2[nH]cc(C3CCN(C)CC3)c2c1 [Naratriptan HCl] | -0.77 |
| OC1(c2ccc(Cl)c(C(F)(F)F)c2)CCN(CCCC(c2ccc(F)cc2)c2ccc(F)cc2)CC1 [Penfluridol] | 0.27 |
| C[C@@H](O)[C@H]1C(=O)N2C(C(=O)O)=C(S[C@@H]3CN[C@H](C(=O)N(C)C)C3)[C@H](C)[C@H]12 [Meropenem] | -0.68 |
| CCC(=O)Oc1ccc2c(c1)CCC1C2CCC2(C)C(OC(=O)CC)CCC12 (stereo not drawn) [Estradiol dipropionate(17-Beta-Estradiol-3,17-Dipropionate)] | -1.07 |

| SMILES | z-score of subpopulation abundance |
| --- | --- |
| Nc1nc(/C(=C/CC(=O)O)C(=O)N[C@@H]2C(=O)N3C(C(=O)O)=CCS[C@H]23)cs1 [Ceftibuten dihydrate] | 0.51 |
| NCC[C@H](O)C(=O)N[C@@H]1C[C@H](N)[C@@H](O[C@H]2O[C@H](CN)[C@@H](O)[C@H](O)[C@H]2O)[C@H](O)[C@H]1O[C@H]1O[C@H](CO)[C@@H](O)[C@H](N)[C@H]1O [Amikacin hydrate] | 0.15 |
| C[C@@H]1CC(=O)NN=C1c1ccc(NN=C(C#N)C#N)cc1 [Levosimendan] | -0.43 |
| CN(C)CCn1nnnc1SCC1=C(C(=O)O)N2C(=O)[C@@H](NC(=O)Cc3csc(N)n3)[C@H]2SC1 [Cefotiam hydrochloride] | 0.99 |
| CC(c1cc2ccccc2s1)N(O)C(N)=O (stereo not given) [Zileuton] | 0 |
| CC(=O)OCC1=C(C(=O)O)N2C(=O)[C@@H](NC(=O)CSc3ccncc3)[C@H]2SC1 [Cephapirin Benzathine] | -0.55 |
| CC(=O)O[C@H]1C[C@@H]2CC[C@@H]3[C@H](CC[C@@]4(C)[C@H]3C[C@H]([N+]3(C)CCCCC3)[C@@H]4OC(C)=O)[C@@]2(C)C[C@@H]1N1CCCCC1 [Vecuronium Bromide] | 0.24 |
| CCCCCOc1ccc(-c2cc(-c3ccc(C(=O)N[C@H]4C[C@@H](O)[C@@H](O)NC(=O)[C@@H]5[C@@H](O)[C@@H](C)CN5C(=O)[C@H]([C@H](O)CC(N)=O)NC(=O)[C@H]([C@H](O)[C@@H](O)c5ccc(O)c(OS(=O)(=O)O)c5)NC(=O)[C@@H]5C[C@@H](O)CN5C(=O)[C@H]([C@@H](C)O)NC4=O)cc3)no2)cc1 [Micafungin Sodium] | 86.5 |
| OCCN1CCN(CC/C=C2/c3ccccc3Sc3ccc(C(F)(F)F)cc32)CC1 [Flupenthixol dihydrochloride] | -0.47 |
| C[C@@H](O)[C@H]1C(=O)N2C(C(=O)O)=C(S[C@@H]3CN[C@H](CNS(N)(=O)=O)C3)[C@H](C)[C@H]12 [Doripenem Hydrate] | -1.04 |
| CC(C(=O)O)c1cccc(C(=O)c2ccccc2)c1 (stereo not given) [Ketoprofen] | 1.1 |
| Cc1cc(O)cc(C)c1Cl [Chloroxylenol] | 0.12 |
| Cn1cc(C(=O)[C@@H]2CCc3[nH]cnc3C2)c2ccccc21 [Ramosetron Hydrochloride] | 0.88 |
| CN(Cc1cnc2nc(N)nc(N)c2n1)c1ccc(C(=O)N[C@@H](CCC(=O)O)C(=O)O)cc1 [Methotrexate] | 6.15 |
| C=C[C@]1(C)C[C@@H](OC(=O)CSC(C)(C)CNC(=O)[C@H](N)C(C)C)[C@]2(C)[C@H](C)CC[C@]3(CCC(=O)[C@H]32)[C@@H](C)[C@@H]1O [Valnemulin HCl] | 0.48 |
| CS(=O)(=O)c1ccc([C@@H](O)[C@@H](CF)NC(=O)C(Cl)Cl)cc1 [Florfenicol] | -0.14 |
| CCOC(=O)c1ccc(O)cc1 [Ethylparaben] | 1.8 |
| C1CCN2C[C@@H]3C[C@@H](CN4CCCC[C@@H]34)[C@H]2C1 [(-)-Sparteine Sulfate] | -0.92 |
| CCNC(=O)[C@@H]1CCCN1C(=O)[C@H](CCCNC(=N)N)NC(=O)[C@H](CC(C)C)NC(=O)[C@@H](CC(C)C)NC(=O)[C@H](Cc1ccc(O)cc1)NC(=O)[C@H](CO)NC(=O)[C@H](Cc1c[nH]c2ccccc12)NC(=O)[C@H](Cc1c[nH]cn1)NC(=O)[C@@H]1CCC(=O)N1 [Leuprolide Acetate] | 0.75 |
| N#Cc1ccc2[nH]cc(CCCCN3CCN(c4ccc5oc(C(N)=O)cc5c4)CC3)c2c1 [Vilazodone HCl] | -0.28 |
